Assay results from PubChem BioAssay AID1117319 (Southern Research Institute, 2015).
Out of some 260,000 compounds screened, about 1,500 (0.58%) were called active. Not shown: some 5% with an inconclusive outcome.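 How the source made its calls: active means inhibition above a set limit at one or more doses, reproduced on every date tested; inconclusive means results disagree between test dates, or hit never tested in dose response; inactive means the rest.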 A selection follows. Entries with a potency or affinity are not part of this list.

target: Virion infectivity factor (Human immunodeficiency virus type 1 group M subtype B (isolate BH10)) + Virion infectivity factor (Human immunodeficiency virus type 1 group M subtype B (isolate BRU/LAI)) + Virion infectivity factor (Human immunodeficiency virus type 1 group M subtype B (isolate PCV12)) + Virion infectivity factor (Human immunodeficiency virus type 1 group M subtype B (isolate HXB2)) + DNA dC->dU-editing enzyme APOBEC-3G (Homo sapiens) (UniProt P69720+P69721+P69722+P69723+Q9HC16); test: inhibitors of Vif binding to APOBEC3G peptide, primary screen, biochemical, TR-FRET, GST-Vif 1-94, biotin-A3G peptide, dose response retest (AID 1117319); settings: active compounds read high;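 further: Vif residues 1-94 fused to GST binding biotinylated APOBEC3G peptide 110-148; 0% = full assay without inhibitor and 100% = GST in place of GST-Vif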

SMILES | inhibition
Cc1ccc(OCCOCCN2CCN(C)CC2)c([N+](=O)[O-])c1 | 6.13% (inactive)
CCOC(=O)C1CCN(c2c(NCc3ccc(C(=O)NC4CCCC4)cc3)c(=O)c2=O)CC1 | 0.11% (inactive)
COc1ccc(Cc2c(O)nc(SCC(=O)N3CCCCCC3)[nH]c2=O)cc1 | -4.82% (inactive)
Cc1cccc(NC(=O)/C=C/c2cccs2)n1 | 4.61% (inactive)
O=C(/C=C/c1cccs1)Nc1cccc(NC(=O)/C=C/c2cccs2)n1 | 13.7% (inactive)
Cc1nn(-c2ccc(Cl)cn2)c2c1C(=O)CC(C)(C)C2Br (stereo not drawn) | -0.39% (inactive)
CO[C@@]12[C@@H]3N[C@@H]3CN1C1=C(C(=O)C(N)=C(C)C1=O)[C@@H]2COC(N)=O | 5.83% (inactive)
[O-][n+]1c2ccc3nonc3c2nn1-c1ccccc1Cl | -0.31% (inactive)
O=C(CSc1ccc(-c2ccccn2)nn1)Nc1nccs1 | -5.9% (inactive)
CCOCCCNC(=O)c1cccc(NC(=O)C2=C(C)OCCS2)c1 | -0.24% (inactive)
COc1ccc([N+](=O)[O-])cc1NC(=O)COC(=O)Cc1cc(OC)c(OC)c(OC)c1 | -5.64% (inactive)
COc1cc(CC(=O)OCC(=O)Nc2ccc([N+](=O)[O-])cc2)cc(OC)c1OC | 31.8% (inactive)
Cc1csc(SCC(=O)NC2CCS(=O)(=O)C2)n1 (stereo not drawn) | -3.32% (inactive)
COc1cccc(NC(=O)CN2C(=O)COc3ccc(S(=O)(=O)N4CCOCC4)cc32)c1 | 0% (inactive)
CC(=O)c1ccc(NC(=O)c2ccc(-n3cnnn3)cc2)cc1 | -12.9% (inactive)
CCOC(=O)c1cccc(NC(=O)c2ccc(-n3cnnn3)cc2)c1 | -5.14% (inactive)
COc1ccc(NC(=O)CCc2ccccc2)cc1S(=O)(=O)N1CCCCC1 | 2.14% (inactive)
O=C(Nc1nc2ccccc2s1)c1ccc2c(c1)S(=O)(=O)c1ccccc1C2=O | 28.5% (inactive)
O=C(c1ccc(Br)o1)N1CCN(C/C=C/c2ccccc2)CC1 | 2.12% (inactive)
C/C(=N\NC(=S)NCc1ccccc1)c1ccc(C(C)(C)C)cc1 | 9.19% (inactive)

SMILES | inhibition
C/C(CCC(=O)O)=N/Nc1ccc([N+](=O)[O-])cc1[N+](=O)[O-] | 5.85% (inactive)
CC(C)NC1=C(Cl)C(=O)c2ccccc2C1=O | 2.61% (inactive)
NC(=O)C1CCN(C2OC(=O)c3ccccc32)CC1 (stereo not drawn) | -1.56% (inactive)
O=C1C(Cl)=C(NCCCN2CCOCC2)C(=O)c2ccccc21 | 3.39% (inactive)
NC(=O)C1CCN(C2=C(NS(=O)(=O)c3ccc(Cl)cc3)C(=O)c3ccccc3C2=O)CC1 | 10.6% (inactive)
CN1CCN(C2=C(NS(=O)(=O)c3ccccc3)C(=O)c3ccccc3C2=O)CC1 | -3.21% (inactive)
CN1CCN(C2=C(Cl)C(=O)N(Cc3ccccc3)C2=O)CC1 | 14.1% (inactive)
COc1ccc(OC)c(NC(=O)CNC(=O)Cn2c(C)cc3ccccc3c2=O)c1 | 7.41% (inactive)
O=C(c1ccco1)N1CCN(C(=O)C2Cc3ccccc3CN2S(=O)(=O)c2ccc(F)cc2)CC1 (stereo not drawn) | -4.72% (inactive)
CN(Cc1cccc2cnccc12)C(=O)c1cc(COc2ccc(F)cc2F)on1 | -7.76% (inactive)
COc1cccc(CN2CCN(Cc3cccc4c3OCO4)CC2CCO)c1 (stereo not drawn) | -2.33% (inactive)
CCOC(=O)C(C(=O)NCc1ccc(F)cc1)c1ncc(C(F)(F)F)cc1Cl (stereo not drawn) | 5.68% (inactive)
Nc1ncnc(Nc2cc(C(F)(F)F)cc(C(F)(F)F)c2)n1 | 11% (inactive)
COc1ccc(C(=O)N/C(=C/c2cccnc2)C(=O)N2CCCCCC2)cc1OC | 2.36% (inactive)
COc1ccccc1C(=O)N/C(=C\c1ccc(Br)cc1)C(=O)NCCC(=O)O | -1.86% (inactive)
Cc1oc(/N=C/c2ccccc2O)c(C#N)c1C | 6.98% (inactive)
Cc1oc(/N=C/c2ccc(O)cc2O)c(C#N)c1C | -3.01% (inactive)
Clc1cccc(C2=NOC(c3nnc(-c4ccccc4)o3)C2)c1 (stereo not drawn) | -9.96% (inactive)
Cc1cc(C)c(OCCNC(=O)c2ccccc2Sc2ccccc2C#N)c(C)c1 | -2.47% (inactive)
CC(=O)Oc1ccc(N2C(=O)C3C4C=CC(O4)C3C2=O)cc1 (stereo not drawn) | -0.5% (inactive)

SMILES | inhibition
O=C(O)CSc1c2c(nc3cc(C(=O)N4CCCC4)ccc13)CCCC2 | 4.71% (inactive)
CCOC(=O)C1CCN(C(=O)c2ccc3c(SCC(=O)O)c4c(nc3c2)CCCC4)CC1 | -8.86% (inactive)
CCCN(C(=O)c1ccc2c(SCC(=O)O)c3c(nc2c1)CCC3)c1cccc(C)c1 | 18.7% (inactive)
CCC(C)NC(=O)c1ccc2c(SCC(=O)O)c3c(nc2c1)CCCC3 (stereo not drawn) | 7.55% (inactive)
COc1cccc(/C=C2\SC(=S)N(CC(=O)N(C)C3CCS(=O)(=O)C3)C2=O)c1 (stereo not drawn) | 3.59% (inactive)
Cc1c(Cl)cccc1Nc1nc(N)nc(CSC(=S)N2CCOCC2)n1 | 0.88% (inactive)
NS(=O)(=O)c1ccc(CCNS(=O)(=O)c2ccccc2)cc1 | 22.8% (inactive)
O=C(CSc1ccc2nnc(-c3ccncc3)n2n1)Nc1nccs1 | -1.26% (inactive)
O=S(=O)(NCCN1CCCC1)c1ccc(C(F)(F)F)cc1 | 1.25% (inactive)
COc1ccc(-c2cc(C(F)(F)F)c(C#N)c(=O)[nH]2)cc1 | -2.26% (inactive)
Cc1cc(-c2ccccc2)[nH]c(=O)c1C#N | -1.26% (inactive)
N#Cc1c(-c2cccc(Br)c2)cc(-c2ccco2)[nH]c1=O | 15.1% (inactive)
N#Cc1c(-c2ccccc2)cc(-c2ccccc2)[nH]c1=O | -8.66% (inactive)
COC(=O)c1ccc(NC(=S)N2CCN(Cc3ccccc3)CC2)cc1 | 10.9% (inactive)
O=C(c1ccc(COc2ccc3ccccc3c2)o1)N1N=C(C(F)F)CC1(O)C(F)F (stereo not drawn) | -0.12% (inactive)
COc1cc2[nH]c(=S)nc(NCc3ccc(C)cc3)c2cc1OC | -6.65% (inactive)
O=C1C(O)=CC(=C(c2ccccc2)c2ccccc2)c2ccccc21 | 15.1% (inactive)
Cc1ccc2c(CC(=O)OCc3csc(C)n3)coc2c1 | 11.1% (inactive)
